Where “and” joins values, the source holds several entries; their conditions need not be identical. Equal entries are not always repeated. Screen size: about 320,000 compounds; about 2,100 (0.66%) were called active. About 53% were inconclusive and are not listed. Calls follow the shape of the dose curve; as a rule, active = well fitted inhibition curve with a large enough effect in the signal ratio, with a control signal flat (not every such curve was filed as active); inconclusive = small, poorly fitted or top-dose-only effect, or effect the other way, or a change in a side signal; inactive = flat fitted curve, though single readings scatter; the % refers to the signal ratio. The sample as a whole holds a higher share of actives than the screen did.
Potency is read from the fitted curve at half-maximal effect.

This experiment in a line: qHTS Assay for Lipid Storage Modulators in Drosophila S3 Cells.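 As to cell number change: cells counted by Cell Tracker Red CMTPX staining in the red channel.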 As to lipid storage change, negative = inhibition: % is scaled to controls: 0 for no effect and ±100 for the full control effect. To be noted: BODIPY lipid droplet fluorescence, 18-24 h, cells fed with added oleic acid; cell number change: measured here: cell count max response; series mostly up to 46.1 µM; lipid storage change, negative = inhibition: at the top concentration. In outline: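 Laser-scanning cytometry quantifies lipid droplet accumulation (500–530 nm total intensity; droplet/cell object ratio) in oleic acid-fed (400 uM added) Drosophila S3 cells treated with a concentration series. 20 uM Triacsin C defined 100% inhibition.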
A general note: Quantitative high-throughput screening tests each substance at several concentrations.
Regarding `CC(=O)Nc1ccc(NC(=O)CNC(=O)c2sc3ccccc3c2Cl)cc1`, the “lipid storage change, negative = inhibition” value was -4.95% (inactive) and the cell number change is 0.461%.

For the molecule `Cc1nnc(NC(=O)Cn2nc(C)c3ccccc3c2=O)s1`, the “lipid storage change, negative = inhibition” value is 3.77% (inactive) and the cell number change is 9.11%.

Regarding `Cc1ccc(-c2ccc(S(=O)(=O)N3CCCC3)cc2)cc1`, the “lipid storage change, negative = inhibition” value was 14.6% (inactive).

For `O=C(NCCN1CCCC1)C1CCN(S(=O)(=O)N2CCC3(CC2)OCCO3)CC1`, the Potency is 29.1 µM (active) and the cell number change was -14.5%.

`O=C(Nc1c2c(nn1-c1ccccc1)CS(=O)(=O)C2)c1ccc2c(c1)OCO2`: the “lipid storage change, negative = inhibition” value is 17.4% (inactive) and the cell number change amounted to -19%.

As for `COc1ccc(C)cc1NC(=O)CSc1nc2scc(C)c2c(=O)[nH]1`, the molecule was called inactive and the cell number change is 10.8%.

With `Cc1ccc(N=Cc2c(O)n(C)c(=O)n(C)c2=O)nc1`, the “lipid storage change, negative = inhibition” value was 1.38% (inactive) and the cell number change is 3.34%.

In the case of `NC(=O)CSc1nc(N)c2c3c(sc2n1)CCCCC3`, the “lipid storage change, negative = inhibition” value was 12.7% (inactive) and the cell number change was -16.5%.

For `Cc1cc(C)c(O)c(-c2cc(C(=O)Nc3cccnc3)[nH]n2)c1`, the “lipid storage change, negative = inhibition” value is -22.1% (inactive) and the cell number change is -5.15%.

Take `CC(C)(C)OC(=O)[C@H](Cc1ccccc1)NC(=O)c1[nH]cnc1C(=O)Nc1ccc(Cl)cc1`: the “lipid storage change, negative = inhibition” value is -47.5% (inactive) and the cell number change is -19.3%.

`CCOC(=O)c1[nH]c(C)c(C(=O)OCCN2C(=O)c3ccccc3C2=O)c1C`: the call was inactive and the cell number change stood at -20.4%.

In the case of `CC(NC(=O)c1ccc(Br)cc1)C(=O)NC1=NCCS1` (centres undefined), the cell number change turned out to be 5.62% and the lipid storage change, negative = inhibition was -5.54% [at 9.22 µM] (inactive).

`CNCCCOc1ccc(C)cc1Br`: the Potency was 20.6 µM (active) and the cell number change is -34.9%.

Take `COC(=O)/C(C#N)=C\c1c(OC)[nH]c2ccccc12`: the “lipid storage change, negative = inhibition” value is -1.4% (inactive) and the cell number change was -7.03%.

Take `COc1cc(-c2nnc(SC(C)C(=O)Nc3c(C)n(C)n(-c4ccccc4)c3=O)o2)cc(OC)c1OC` (centres undefined): the Potency was 25.9 µM (active) and the cell number change was -15.3%.

For the molecule `COc1ccc(S(=O)(=O)N2CCCC(C(=O)NCc3ccc4c(c3)OCO4)C2)cc1` (centres undefined), the “lipid storage change, negative = inhibition” value was 11% (inactive) and the cell number change is 4.03%.

In the case of `COc1ccc(-n2nnnc2SCC(=O)NNC(=O)c2ccc([N+](=O)[O-])cc2)cc1`, the call was inactive and the cell number change is 9.64%.

For `CSS(=O)(=O)c1cccc2cccnc12`, the Potency is 2.59 µM (active) and the cell number change was -61.8%.

On to `CCc1cc(=O)oc2c(C)c(OCC(=O)N3CCC(C(=O)O)CC3)ccc12`, for which the “lipid storage change, negative = inhibition” value was 8.85% (inactive) and the cell number change is -9.69%.

On to `N#Cc1ccc(OCc2ccc(C(=O)O)o2)cc1`, for which the call was inactive and the cell number change is -20.7%.

As to `CN1CCc2c(sc(NC(=O)c3ccc(C(=O)c4ccccc4)cc3)c2C(N)=O)C1`, the “lipid storage change, negative = inhibition” value is -25.9% (inactive) and the cell number change was 0.647%.

Consider `CS(=O)(=O)N1CCC(C(=O)NCC2CCCO2)CC1` (centres undefined), for which the Potency is 2.31 µM (active) and the cell number change was -2.74%.

Take `O=C(CCNS(=O)(=O)c1ccc(Cl)cc1)N1CCN(Cc2ccccc2)CC1`: the molecule was classed as inactive and the cell number change was -14.8%.

As to `O=C(O)CSc1cccc2cccnc12`, the cell number change was 8.53% and the lipid storage change, negative = inhibition was 8.73% [at 9.22 µM] (inactive).

For `COc1cccc(CNC(=O)C(=O)NCCC2CCCCN2S(=O)(=O)c2ccccc2)c1` (centres undefined), the call was inactive and the cell number change is -8.33%.

For `O=C(C1COc2ccccc2O1)N1CCN(c2ccccc2O)CC1` (centres undefined), the “lipid storage change, negative = inhibition” value is 37.9% (inactive) and the cell number change came out at -2.02%.

For the molecule `CCOC(=O)C1CCCN(CCC(=O)Nc2ccc(Br)c(C)c2)C1` (centres undefined), the Potency was 18.4 µM (active) and the cell number change was 4.56%.

As to `O=C1NC(=S)N/C1=C\c1ccccc1OCc1ccc(C(=O)O)cc1`, the “lipid storage change, negative = inhibition” value was -4.41% (inactive) and the cell number change is -1.56%.

Turning to `Cc1cc(C)cc(C(=O)N2CCN=C2SCc2ccc([N+](=O)[O-])cc2)c1`, the Potency was 16.4 µM (active) and the cell number change is 28.4%.

For the molecule `COc1ccc(-c2noc(CSc3nc4ccccc4c(=O)n3-c3ccc(C)cc3)n2)cc1`, the “lipid storage change, negative = inhibition” value was -0.476% (inactive) and the cell number change is 13.3%.

`COC(=O)c1ccc(C2c3[nH]c4ccccc4c3C[C@H]3C(=O)N(C4CC4)CC(=O)N23)cc1` (some centres undefined): the “lipid storage change, negative = inhibition” value is 12.4% (inactive) and the cell number change was -1.73%.

As for `COc1ccc(C(=O)/C=C/c2ccc(O)cc2)cc1`, the “lipid storage change, negative = inhibition” value was 1.73% (inactive) and the cell number change was -17.3%.

On to `CCOC(=O)C1Cc2ccccc2C(=O)O1` (centres undefined), for which the “lipid storage change, negative = inhibition” value was -4.22% (inactive) and the cell number change is 3.62%.

In the case of `COc1cnc(-c2ccccc2)nc1Oc1cccc(C)c1C`, the “lipid storage change, negative = inhibition” value is 0.382% (inactive) and the cell number change was 7.32%.

Turning to `CCCCN1C[C@H](Cc2ccccc2)[C@@H](CC(=O)NCc2ccc(OC)cc2)C1=O`, the “lipid storage change, negative = inhibition” value was -12.4% (inactive) and the cell number change was determined as 2.91%.

Take `COC(=O)c1cn(NC(=O)/C=C/c2ccc(OC)c(OC)c2)c(=O)c2ccccc12`: the “lipid storage change, negative = inhibition” value is -1.77% (inactive) and the cell number change was -14.9%.

`O=C(COc1ccccc1)NCc1ccccc1`: the result was inactive.

Turning to `Cc1cccc(CSC2=CS(=O)(=O)c3ccccc3N2)c1`, the “lipid storage change, negative = inhibition” value is 1.8% (inactive) and the cell number change came to 2.06%.

On to `Cc1sc2ncnc(N=Nc3c(O)[nH]c4ccccc34)c2c1C`, for which the Potency was 20.6 µM (active) and the cell number change amounted to -22%.

Take `O=C(N=C1N=C2C=CC=CN2Cc2ccccc21)c1ccc(S(=O)(=O)N2CCCC2)cc1`: the “lipid storage change, negative = inhibition” value was 16.7% (inactive) and the cell number change is 13.8%.

`CC(C)CC(=O)Nc1ccc(C(=O)CN2CCN(c3ccc(O)cc3)CC2)cc1`: the Potency was 4.61 µM (active) and the cell number change was -10.4%.

Take `NC(=O)Nc1ccc(C(=O)OCC(=O)N2CCCC2=O)cc1`: the “lipid storage change, negative = inhibition” value is 17.3% (inactive) and the cell number change is -27.9%.

Consider `CCCNC(=O)Cn1cnc2sc(C(=O)N3CCCC(C(=O)OCC)C3)c(C)c2c1=O` (centres undefined), for which the “lipid storage change, negative = inhibition” value is 9.28% (inactive) and the cell number change was found to be -16.1%.

As for `O=[N+]([O-])c1ccc(/C=N/N=C/c2ccc([N+](=O)[O-])o2)o1`, the “lipid storage change, negative = inhibition” value was 13.8% (inactive) and the cell number change was 21.7%.

Take `Cc1cc(SCC(=O)Nc2ncc(Cl)cc2Cl)nc2ccccc12`: the “lipid storage change, negative = inhibition” value is -0.799% (inactive) and the cell number change was found to be 19.1%.

In the case of `CC(C)NC(=O)C(c1ccc(F)cc1)N(C(=O)CCC(=O)Nc1ccccn1)c1cccc(F)c1` (centres undefined), the “lipid storage change, negative = inhibition” value is 24.5% (inactive) and the cell number change stood at 7.14%.

`C[C@]12C=CC(=O)C=C1CC[C@@H]1[C@@H]2C(=O)C[C@@]2(C)[C@H]1CC[C@]2(O)C(=O)CO`: the Potency result is “inactive”; the cell number change is 21.3% and -3.16%.

Regarding `CCCCCOC(=O)CCN1C(=O)/C(=C2\SC(=S)N(CCC(=O)OCCCCC)C2=O)SC1=S`, the “lipid storage change, negative = inhibition” value is 13.2% (inactive) and the cell number change was determined as -3.31%.
